# Screening data deposited in PubChem by National Center for Advancing Translational Sciences (NCATS).
# Only some compounds are listed: those with a hit (about 1.4% of all), similar ones and a draw of the others.
# Vif-A3F inh: inhibitors of Vif-A3F interaction. 390,000 tested, 0.2% active. Potency, µM (series often up to 46.1 µM), for the others: at the top dose activity, negative = active. HeLa A3F-eYFP + Vif (tagged APOBEC3F with the HIV-1 protein that degrades it), YFP fluorescence increase. AID 602313; further: potency means the concentration at half of the fitted maximal effect; % of control where 0% means no effect; nearly all actives have a fitted effect of over 65% in size
#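 HeLa cells stably expressing Vif plus C-terminally eYFP-tagged A3F were seeded, incubated overnight at 37 deg C, dosed with compound, incubated overnight again at 37 deg C. Yellow fluorescence (Ex 488/Em 500-530) reported blocked Vif-mediated A3F-eYFP degradation.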
# Akt phos inh: inhibitors of Akt phosphorylation; AID 651550; 360,000 tested, 0.32% active; activity change, % for hits at 50 µM; Neuro2A IGF-stimulated pAkt S473 HTRF, 20 min; stronger effect = lower value; in the data active means activity change below about -80%; inconclusive means mostly about -51% to -80%; further: on the % scale 0 is the no-effect control and ±100 the full control effect
#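 Neuro2A cells in DMEM with 0.5% FBS, overnight at 37 deg C, given compound at single 50 µM final, then IGF (6 nM final) for 20 min at 37 deg C. Lysed; phospho-Akt Ser473 by HTRF after 24 h, 665/615 ratio.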
# PTAP TSG101 blk: blocks PTAP/TSG101 interaction to inhibit HIV-1 budding; Q99816; AID 493005; Potency, µM (highest dose often 115 µM), inactives show at the highest dose activity change, negative = inhibition, actives largely listed as inhibitors; Fluorescence polarization, FITC-PTAP peptide / Tsg101 binding; 340,000 tested, under 10 active; active means well fitted inhibition curve with a large enough effect in the main read-out, with a control signal flat, not every such curve was filed as active; inconclusive means small, poorly fitted or top-dose-only effect, or effect the other way, or a change in a side signal; inactive means no such curve, though single readings can be large or run the other way; further: potency means the concentration at half of the fitted maximal effect; % of control where 0% means no effect
# Target sequence (Q99816 whole entry, looked up): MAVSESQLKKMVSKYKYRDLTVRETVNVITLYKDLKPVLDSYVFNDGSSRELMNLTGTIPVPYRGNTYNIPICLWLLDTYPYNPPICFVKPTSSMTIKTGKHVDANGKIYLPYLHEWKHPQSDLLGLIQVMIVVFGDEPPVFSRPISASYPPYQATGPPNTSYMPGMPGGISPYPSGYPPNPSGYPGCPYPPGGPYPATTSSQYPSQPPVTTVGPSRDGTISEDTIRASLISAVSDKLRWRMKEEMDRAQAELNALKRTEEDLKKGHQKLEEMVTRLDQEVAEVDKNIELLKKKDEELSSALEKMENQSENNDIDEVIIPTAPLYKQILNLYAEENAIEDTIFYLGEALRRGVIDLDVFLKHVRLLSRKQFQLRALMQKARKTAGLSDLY
#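 Tsg101 binding domain (10 uM final) was mixed with compound and a FITC-labeled PTAP peptide (50 nM final) in HEPES pH 7.5 buffer with NaCl, Tween 20, EDTA and TCEP; fluorescence polarization was read after 20 min at r.t.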
# ALOX12 inh: blocks human arachidonate 12S-lipoxygenase; P18054; purified 12hLO, xylenol orange hydroperoxide absorbance; 580,000 tested, 1.1% active; Potency, µM (series often up to 108 µM), for the others: at the top dose activity change, negative = inhibition, most hits filed as inhibitors; AID 1671190; further: potency means the concentration at half of the fitted maximal effect; on the % scale 0 is the no-effect control and ±100 the full control effect
#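 Hydroperoxide product was detected by ferrous iron/xylenol orange as the 573 to 405 nm absorbance ratio. Arachidonic acid at 40 uM (final) was turned over for 30 min at room temperature by 150 nM human 12hLO, pH 7.0 Hepes buffer, after 15 min compound preincubation.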
# ASM inhibitor: blocks human secretory acid sphingomyelinase | Potency, µM (series often up to 57.5 µM), without a hit: at the highest dose activity change, negative = inhibition, usual class: inhibitors | AID 504937 | placental ASM, HMU-PC fluorogenic substrate, 60 min | P17405 | 340,000 tested, 0.006% active; further: potency means the concentration at half of the fitted maximal effect
#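 Human placenta-derived ASM enzyme was preincubated with compound for 10 minutes at room temperature, then given fluorogenic substrate HMU-PC0 (9 uM final) for 60 minutes at 37 °C; a pH 10 stop preceded fluorescence reading at Ex 386/Em 447 nm.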
# Vif-APOBEC3G blk: blocks the Vif interaction with human APOBEC3G. Q9HC16. HeLa A3G-eYFP + Vif (tagged APOBEC3G with the HIV-1 protein that degrades it), YFP fluorescence, overnight. Potency, µM (titrated, usually from 46.1 µM), for the others: at the highest dose activity, negative = active, hits mostly inhibitors. 410,000 tested, 0.076% active. AID 602310; further: potency means the concentration at half of the fitted maximal effect; on the % scale 0 is the no-effect control and ±100 the full control effect; nearly all actives have a fitted effect of over 60% in size
#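 HeLa cells stably expressing Vif and C-terminally eYFP-tagged A3G, seeded overnight at 37 deg C, then exposed to compound by pintool overnight at 37 deg C. Rise in yellow fluorescence (Ex 488/Em 500-530, Acumen) marks blocked Vif-driven A3G degradation.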
# Starred values were filed as active, the others as inactive; i = inactive; ? = inconclusive; nt = no result given; [ ] = remark or other dose. Unless noted, the call rests on the fitted dose curve; in most records, active means well fitted curve in the direction sought with a large enough effect; inconclusive means small, poorly fitted or top-dose-only effect, or another doubt; inactive means no such curve, though single readings can be large; an effect the other way counts as inactive or inconclusive.
SMILES,Vif-A3F inh,Akt phos inh,PTAP TSG101 blk,ALOX12 inh,ASM inhibitor,Vif-APOBEC3G blk
COc1ccc(NC(=O)N2[C@H]3CC[C@@H]2c2cnc(-c4ccc(F)cc4)nc2C3)cc1OC,nt,nt,nt,-11%,nt,nt
CN1C(=O)C(C2(O)C(=O)N(Cc3ccccc3)c3cc([N+](=O)[O-])ccc32)c2ccccc21 (centres undefined),nt,nt,nt,-8%,nt,nt
COc1ccc(CNCCc2c[nH]c3ccccc23)cc1,nt,nt,nt,0.63µM*,nt,nt
Oc1ccc(/C=N/NP(=S)(c2ccccc2)c2ccccc2)cc1O,0%,i,-9%,32µM*,-5%,-5%
C=C[C@H]1CN2CC[C@H]1C[C@@H]2CNC(=O)Nc1cccc(SC)c1,nt,nt,nt,32%[176 µM],nt,nt
CSCCCN=C=S,nt,nt,nt,-5%[176 µM],nt,nt
COc1ccc(CN2C(=O)CC(=O)NC2=S)cc1,0%,i,-2%,45µM*,8%,-6%
C=CCN1C(=O)NC(=O)/C(=C\c2ccc(-c3ccccc3[N+](=O)[O-])o2)C1=O,-12%,i,-2%,35µM*,-9%,-11%
Clc1ccccc1CN1CCN(c2ccccc2)CC1,-6%,i,-8%,0.89µM*,6%,0%
CCCCn1c(O)c(/C=C2/C=CC=N2)c(=O)[nH]c1=O,?,i,0%,?,-1%,10µM*
COc1cc2c(cc1CCc1ccccc1)N(C(=O)c1ccn(C)n1)CC21CCN(C(C)=O)CC1,nt,nt,nt,-9%,nt,nt
O=C1NC(=O)C(=Cc2ccc(Cl)cc2)C(=O)N1,nt,nt,nt,40µM*,nt,nt
Cn1cccc1/C=C1\C(=O)NC(=O)N(CCC2=CCCCC2)C1=O,-5%,i,8%,-28%,-4%,3%
COc1cc(CN2CCN(C(=O)COc3ccc4ccccc4c3)CC2)cc(OC)c1O,nt,nt,nt,1.6µM*,nt,nt
O=C1NC(=O)N(Cc2ccco2)C(=O)/C1=C\c1cccn1CCOc1ccc(Cl)cc1,?,i,2%,40µM*,-20%,-29%
CN(C(=O)CCl)C1CCCCC1,nt,nt,nt,-14%,nt,nt
CN1CCNc2cc(Nc3ccc(F)cc3)ncc2C1,nt,nt,nt,3%[176 µM],nt,nt
COc1ccc2c3c1OC1C(O)C=CC4C(C2)[N+](C)(C)CCC341 (centres undefined),-1%,i,-2%,45µM*,1%,0%
O=C1NC(=O)N(c2ccccc2)C(=O)/C1=C/c1coc2ccc(O)cc2c1=O,-4%,i,-4%,45µM*,-1%,5%
Cc1ccc(-n2c(O)c(C=NCCN3CCOCC3)c(=O)[nH]c2=O)cc1,-14%,-128%*,-4%,37%,2%,1%
O=C1NC(=O)N(Cc2ccco2)C(=O)/C1=C/c1ccc(-c2cccc([N+](=O)[O-])c2)o1,-7%,i,-1%,nt,-4%,-7%
COc1cc2c(cc1Oc1ccccc1)NC(=O)C21CCN(c2ncc(F)cn2)CC1,nt,nt,nt,-23%[176 µM],nt,nt
COc1ccc2c(c1)CC1(CN2C)C(=O)NC(=O)N(CCc2ccccc2)C1=O (centres undefined),2%,i,-5%,40µM*,-6%,-7%
CN1CCN(c2ccc(NC=C(C#N)C#N)cc2)CC1,nt,nt,nt,6%,nt,nt
O=C1/C(=C/c2ccc3c(c2)OCO3)SC(=S)N1CCC(=O)N(CCO)c1ccccc1,22µM*,i,nt,?,nt,-16%
SMILES,Vif-A3F inh,Akt phos inh,PTAP TSG101 blk,ALOX12 inh,ASM inhibitor,Vif-APOBEC3G blk
O=c1[nH]c(O)c(/C=C2\C=Nc3ccc(OCc4ccccc4)cc32)c(=O)[nH]1,13µM*,i,?,-15%,-14%,-4%
COc1ccc(CN2C(=O)NC(=O)/C(=C\c3cc(OC)c(OC)c(OC)c3)C2=O)cc1,-14%,i,0%,?,2%,1%
CCn1cc(C(=O)Cn2c(C)nc3ccccc32)c2ccccc21,nt,nt,nt,13%,nt,nt
Cc1nc(-c2ccccc2)cc([C@H]2CN3CC[C@H]2C[C@@H]3CNC(=O)NC(C)C)n1,nt,nt,nt,25µM*,nt,nt
COc1ccccc1N1C(=O)NC(=O)/C(=C/c2ccc3c4c(cccc24)CC3)C1=O,-20%,i,-8%,50µM*,37%,-3%
COc1cc2c(cc1OC1CCCC1)NC(=O)C21CCN(Cc2cccc(O)c2)CC1,nt,nt,nt,-4%[176 µM],nt,nt
COc1cccc(CNCCc2c[nH]c3ccccc23)c1,5%,i,-6%,-23%,-4%,-2%
O=c1[nH]c(=O)n(-c2cccc(Cl)c2)c(O)c1C=NCCCN1CCOCC1,-11%,i,-2%,8%,1%,1%
O=C(C1CC(=O)N(C2CCCCC2)C1)N1CCC2(CC1)OCCO2 (centres undefined),-1%,-110%*,-1%,-3%,4%,3%
CCN1C(=O)/C(=C/c2ccc(N(CC)CC)cc2OC)C(=O)NC1=S,7.9µM*,i,0%,-16%,6%,0%
Cc1cc(Cc2c(O)[nH]c(=S)[nH]c2=O)ccc1OC(C)C,1%,i,-11%,20µM*,-13%,0%
CC(Cc1ccccc1)N(C)C (centres undefined),nt,nt,nt,-30%,nt,nt
Cn1nc(-c2ccccc2)cc1[C@H]1CN2CC[C@H]1C[C@@H]2CNS(=O)(=O)Cc1ccccc1,nt,nt,nt,67%,nt,nt
N#CC(C#N)=NNc1ccc(-n2ccc(C(F)(F)F)n2)cc1,-2%,i,-2%,28µM*,-12%,1%
O=C(NC[C@H]1C[C@@H]2CCN1C[C@@H]2CN1CCCCC1)c1ccc(C(F)(F)F)cc1,nt,nt,nt,1%[176 µM],nt,nt
